# PubChem BioAssay (NCI)
# Compounds without any hit were thinned out: in the full panel of roughly 83,000, 20% have a hit.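 Results are percent growth after 48 hours of single-concentration exposure. 100 means growth as in untreated cells, lower positive values show inhibition; negative values down to -100 show cell death.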 Unmarked numbers belong to inactive results. Active and inactive are the calls of the source. How the source made its calls: active means growth percent below 10; inactive means the rest.
# Test system: HL-60(TB) leukemia
# Assay: NCI-60 one-dose screen, 48 h (100 = growth as untreated, 0 = no growth, -100 = all killed)
# Details: 10 µM unless noted
row,Structure (SMILES),growth
1,O=[N+]([O-])c1cccc(C(F)(F)F)c1,109%
2,CCCCCCCCN(CCCCCCCC)CCCCCCCCCN1CCCc2cc(OC)ccc21,89.6%
3,CC1(C)CC(C(=O)OCCCCCCCCCCC[P+](c2ccccc2)(c2ccccc2)c2ccccc2)C(C)(C)N1O (stereo not given),-70.8% (active)
4,O=C(Nc1ccc(F)cc1)c1cc2cc(Nc3nc(-c4ccccc4)nc4ccccc34)ccc2oc1=O,102%
5,CCc1c(C(=O)Nc2ccc3ccccc3c2)[nH]c(C)c1C(C)=O,99.7%
6,CC(/C=N/NC(=O)c1cc(-c2ccco2)[nH]n1)=C\c1ccccc1,99%
7,COC(=O)c1ccc(C2Nc3ccc(S(=O)(=O)Nc4ccc(C)c(C)c4)cc3C3OCCC23)cc1 (stereo not given),59.3%
8,O=C1C2C(c3cccs3)C=C(c3ccc(Cl)cc3)N2C(=S)N1c1ccccc1 (stereo not given),99.8%
9,CC(Br)C(O)c1cc2c(cc1Br)OCO2 (stereo not given),105%
10,CSc1nc(=S)c2nc(SC)n(-c3ccccc3)c2[nH]1,110%
11,Cc1cc(C)c(NC(=O)c2sc3nc4c(cc3c2N)CCCC4)c(C)c1,-6.2% (active)
12,Fc1ccc(-c2nc(-c3nc4ncccc4[nH]3)cc3c2[nH]c2ccccc23)cc1F,86.4%
13,O=C(NC1CCCCC1)c1ccc(Cl)cc1,92.8%
14,Cn1cc(-c2ccc(-c3cn(C)c4ccc(Cl)cc34)[nH]2)c2cc(Cl)ccc21,-37.8% (active)
15,CCOC(=O)C1C(=O)NC(C(=O)OCC)(C(=O)OCC)C1CC (stereo not given),106%
16,CCOc1nc(-c2ccccc2)cc2c(O)c(C(=O)NCCCO)[nH]c(=O)c12,177%
17,CCc1c(Nc2ccc(C)cc2)[nH]c(N)nc1=S,99.8%
18,COC(=O)/C(CCC=C(C)C)=C1\[C@@H](OC(C)=O)C[C@@]2(C)[C@H]1C/C(=N/O)[C@H]1[C@@]3(C)CC/C(=N\O)[C@@H](C)[C@@H]3CC[C@@]12C,89.3%
19,N=C(N)c1ccc(-c2cc(Cl)cc(Cl)c2)cn1,98.1%
20,Cc1ccc(C2CC(c3nc(-c4ccc(Cl)cc4)oc3C)=NN2C(=O)c2ccncc2)cc1 (stereo not given),97.7%

row,Structure (SMILES),growth
1,O=C1/C(=C/c2ccc(C(F)(F)F)cc2)COc2ccc(O)cc21,-36.1% (active)
2,CCCCCC/C=N/Nc1ccc([N+](=O)[O-])cn1,62.5%
3,O=C1Nc2ccccc2C12C=C(c1ccccc1)Nc1c2c(-c2ccccc2)nn1-c1ccccc1 (stereo not given),5.77% (active)
4,O=S(=O)(NCCNc1nccc(-c2c(-c3cccc(F)c3)nc3occn23)n1)c1ccc(Br)cc1,103%
5,O=C(Cn1cc(CSc2nc3ccccc3o2)nn1)Nc1ccc(F)cc1F,102%
6,COC(=O)c1cc2c3c(cc(O)c2[nH]1)N(C(=O)C1Cc2cc(OC)c(OC)c(OC)c2N1)CC3CCl (stereo not given),-5.77% (active)
7,Cc1ccc(NC(=O)C2CCC(CN3CCN(C)CC3)CC2)cc1Nc1nccc(-c2cccnc2)n1 (stereo not given),110%
8,Oc1ccccc1/C=N\Nc1ccccc1,16.5%
9,O=C(NO)c1ccc(CNc2cccc3nc(C4CC4)n(-c4ccccc4)c(=O)c23)cc1,7.45% (active)
10,CC(Br)c1nc2ccccc2cc1C(N)=O (stereo not given),104%
11,O=[N+]([O-])c1ccc(/C=N\Nc2ccccc2)cc1,94.6%
12,O=C(COc1cc(O)c2c(=O)cc(-c3ccccc3)oc2c1)Nc1ccccc1C(F)(F)F,55%
13,COc1cccc(-c2nc(SCC(=O)Nc3ccc(C(=O)/C=C/c4ccc(OC)c(OC)c4)cc3)[nH]c(=O)c2C#N)c1,98.2%
14,COc1ccc2c(c1)C(=O)/C(=C/c1cccc(OCC(=O)c3ccccc3)c1)CC2,46.5%
15,O=C(O)c1cn(C2CC2)c2cc(N3CCN(Cc4c(O)ccc5ccccc45)CC3)c(F)cc2c1=O,71.6%
16,Cn1c2ccccc2c2nnc(N/N=C/c3ccccn3)nc21,-46.1% (active)
17,CCOC(=O)c1c(C)oc2ncnc(Nc3ccc(C(=O)NCCc4ccccc4)cc3)c12,87.7%
18,C/C(=N\NC(=S)N1CC2CCC(CC2)C1)c1ccccn1,-22.4% (active)
19,C=C(C)CCC(C)N1CCC(N2CCC(C(=O)NCCc3ccccc3)CC2)CC1 (stereo not given),27.4%
20,COC1/C=C/OC2(C)Oc3c(C)c(O)c4c(O)c(c(/C=N/N(c5ccccc5)c5ccccc5)c(O)c4c3C2=O)NC(=O)C(C)=C/C=C/C(C)C(O)C(C)C(O)C(C)C(OC(C)=O)C1C (stereo not given),53.1%
